ChEMBL document CHEMBL1961873, “Compounds: GSK PKIS; Assays: Nanosyn kinase panel” (2012)

Columns and labels:
[1] = biological target: Serine/threonine-protein kinase PAK 6 (Homo sapiens) (UniProt Q9NQU5); conditions: at 1 µM;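 further: values are mean percent inhibition of PAK6 kinase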
[2] = tested on: Tyrosine-protein kinase ABL1 (Homo sapiens), P00519 [E255K]; conditions: at 0.1 µM
[3] = tested on: Tyrosine-protein kinase ABL1 (Homo sapiens), P00519 [E255K]; conditions: at 1 µM
[4] = tested on: Tyrosine-protein kinase ABL1 (Homo sapiens), P00519 [H396P]; conditions: at 0.1 µM
[5] = tested on: Tyrosine-protein kinase ABL1 (Homo sapiens), P00519 [H396P]; conditions: at 1 µM
[6] = tested on: Tyrosine-protein kinase ABL1 (Homo sapiens), P00519 [M351T]; conditions: at 0.1 µM
[7] = tested on: Tyrosine-protein kinase ABL1 (Homo sapiens), P00519 [M351T]; conditions: at 1 µM
[8] = tested on: Tyrosine-protein kinase ABL1 (Homo sapiens), P00519 [Q252H]; conditions: at 0.1 µM
[9] = tested on: Tyrosine-protein kinase ABL1 (Homo sapiens), P00519 [Q252H]; conditions: at 1 µM
[10] = tested on: Tyrosine-protein kinase ABL1 (Homo sapiens), P00519 [T315I]; conditions: at 0.1 µM
[11] = tested on: Tyrosine-protein kinase ABL1 (Homo sapiens), P00519 [T315I]; conditions: at 1 µM
[12] = tested on: Tyrosine-protein kinase ABL1 (Homo sapiens), P00519 [Y253F]; conditions: at 0.1 µM
[13] = tested on: Tyrosine-protein kinase ABL1 (Homo sapiens), P00519 [Y253F]; conditions: at 1 µM
[14] = biological target: Tyrosine-protein kinase ABL1 (Homo sapiens) (UniProt P00519); conditions: at 0.1 µM
[15] = biological target: Tyrosine-protein kinase ABL1 (Homo sapiens) (UniProt P00519); conditions: at 1 µM
[16] = biological target: ALK tyrosine kinase receptor (Homo sapiens) (UniProt Q9UM73); conditions: at 0.1 µM
[17] = biological target: ALK tyrosine kinase receptor (Homo sapiens) (UniProt Q9UM73); conditions: at 1 µM
[18] = biological target: Tyrosine-protein kinase ABL2 (Homo sapiens) (UniProt P42684); conditions: at 0.1 µM
[19] = biological target: Tyrosine-protein kinase ABL2 (Homo sapiens) (UniProt P42684); conditions: at 1 µM
[20] = biological target: Tyrosine-protein kinase receptor UFO (Homo sapiens) (UniProt P30530); conditions: at 0.1 µM;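 further: values are mean percent inhibition of AXL from the GSK PKIS screen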
Sequence of Tyrosine-protein kinase receptor UFO (Homo sapiens) (P30530 whole entry): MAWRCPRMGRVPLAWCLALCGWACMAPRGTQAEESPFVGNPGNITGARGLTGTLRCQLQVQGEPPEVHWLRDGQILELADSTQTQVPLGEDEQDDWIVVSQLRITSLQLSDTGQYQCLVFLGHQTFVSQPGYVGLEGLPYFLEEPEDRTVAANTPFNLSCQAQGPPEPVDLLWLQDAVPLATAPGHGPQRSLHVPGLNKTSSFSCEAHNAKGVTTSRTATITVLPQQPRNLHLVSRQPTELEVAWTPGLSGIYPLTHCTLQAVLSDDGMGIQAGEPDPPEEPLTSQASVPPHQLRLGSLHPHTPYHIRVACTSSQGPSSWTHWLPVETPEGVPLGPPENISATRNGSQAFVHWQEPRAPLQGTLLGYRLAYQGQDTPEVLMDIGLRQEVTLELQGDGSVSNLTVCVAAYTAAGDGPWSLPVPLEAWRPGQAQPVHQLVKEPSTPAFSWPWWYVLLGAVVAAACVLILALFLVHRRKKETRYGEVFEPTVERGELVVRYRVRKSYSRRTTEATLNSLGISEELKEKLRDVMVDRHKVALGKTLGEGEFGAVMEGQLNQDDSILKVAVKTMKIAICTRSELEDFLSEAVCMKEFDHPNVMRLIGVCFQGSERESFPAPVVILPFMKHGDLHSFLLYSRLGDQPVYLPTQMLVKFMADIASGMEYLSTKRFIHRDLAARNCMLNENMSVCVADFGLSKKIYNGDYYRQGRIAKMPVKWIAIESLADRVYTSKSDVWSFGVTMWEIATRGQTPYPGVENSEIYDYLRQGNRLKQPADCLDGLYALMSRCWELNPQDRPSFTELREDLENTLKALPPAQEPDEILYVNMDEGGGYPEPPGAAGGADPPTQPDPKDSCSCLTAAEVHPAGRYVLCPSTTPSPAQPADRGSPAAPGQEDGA

Sequence of Tyrosine-protein kinase ABL2 (Homo sapiens) (P42684 whole entry): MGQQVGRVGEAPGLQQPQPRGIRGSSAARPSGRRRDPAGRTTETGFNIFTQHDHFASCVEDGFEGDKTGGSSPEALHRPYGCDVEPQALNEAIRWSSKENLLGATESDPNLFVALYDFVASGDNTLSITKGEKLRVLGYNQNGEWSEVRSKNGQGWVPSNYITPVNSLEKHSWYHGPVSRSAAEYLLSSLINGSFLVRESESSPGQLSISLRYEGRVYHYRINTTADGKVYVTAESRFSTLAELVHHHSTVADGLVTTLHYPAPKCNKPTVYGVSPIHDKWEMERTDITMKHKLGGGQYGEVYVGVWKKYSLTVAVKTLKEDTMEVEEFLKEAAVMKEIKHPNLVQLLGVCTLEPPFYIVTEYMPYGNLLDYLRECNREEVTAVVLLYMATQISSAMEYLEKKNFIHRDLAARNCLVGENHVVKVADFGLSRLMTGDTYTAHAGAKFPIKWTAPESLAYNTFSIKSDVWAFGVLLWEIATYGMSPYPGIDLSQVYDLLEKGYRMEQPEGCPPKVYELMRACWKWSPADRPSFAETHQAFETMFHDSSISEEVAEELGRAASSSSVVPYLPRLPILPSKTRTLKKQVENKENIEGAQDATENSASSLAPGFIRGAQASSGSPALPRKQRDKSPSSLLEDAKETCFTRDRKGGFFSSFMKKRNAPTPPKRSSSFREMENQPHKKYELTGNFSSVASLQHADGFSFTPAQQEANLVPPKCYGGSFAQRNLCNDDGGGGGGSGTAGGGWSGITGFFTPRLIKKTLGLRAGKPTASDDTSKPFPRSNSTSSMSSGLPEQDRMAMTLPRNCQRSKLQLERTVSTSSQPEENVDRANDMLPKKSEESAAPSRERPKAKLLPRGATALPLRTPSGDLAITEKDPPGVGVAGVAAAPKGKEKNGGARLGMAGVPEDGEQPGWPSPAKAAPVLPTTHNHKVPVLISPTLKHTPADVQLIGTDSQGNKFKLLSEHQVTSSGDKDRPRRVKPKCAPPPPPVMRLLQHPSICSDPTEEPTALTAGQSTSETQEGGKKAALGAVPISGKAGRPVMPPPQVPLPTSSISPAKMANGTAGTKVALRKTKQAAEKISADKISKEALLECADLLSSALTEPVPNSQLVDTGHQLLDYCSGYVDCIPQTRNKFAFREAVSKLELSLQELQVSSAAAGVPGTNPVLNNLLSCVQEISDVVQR
Sequence of ALK tyrosine kinase receptor (Homo sapiens) (Q9UM73 19-1620 limits assumed): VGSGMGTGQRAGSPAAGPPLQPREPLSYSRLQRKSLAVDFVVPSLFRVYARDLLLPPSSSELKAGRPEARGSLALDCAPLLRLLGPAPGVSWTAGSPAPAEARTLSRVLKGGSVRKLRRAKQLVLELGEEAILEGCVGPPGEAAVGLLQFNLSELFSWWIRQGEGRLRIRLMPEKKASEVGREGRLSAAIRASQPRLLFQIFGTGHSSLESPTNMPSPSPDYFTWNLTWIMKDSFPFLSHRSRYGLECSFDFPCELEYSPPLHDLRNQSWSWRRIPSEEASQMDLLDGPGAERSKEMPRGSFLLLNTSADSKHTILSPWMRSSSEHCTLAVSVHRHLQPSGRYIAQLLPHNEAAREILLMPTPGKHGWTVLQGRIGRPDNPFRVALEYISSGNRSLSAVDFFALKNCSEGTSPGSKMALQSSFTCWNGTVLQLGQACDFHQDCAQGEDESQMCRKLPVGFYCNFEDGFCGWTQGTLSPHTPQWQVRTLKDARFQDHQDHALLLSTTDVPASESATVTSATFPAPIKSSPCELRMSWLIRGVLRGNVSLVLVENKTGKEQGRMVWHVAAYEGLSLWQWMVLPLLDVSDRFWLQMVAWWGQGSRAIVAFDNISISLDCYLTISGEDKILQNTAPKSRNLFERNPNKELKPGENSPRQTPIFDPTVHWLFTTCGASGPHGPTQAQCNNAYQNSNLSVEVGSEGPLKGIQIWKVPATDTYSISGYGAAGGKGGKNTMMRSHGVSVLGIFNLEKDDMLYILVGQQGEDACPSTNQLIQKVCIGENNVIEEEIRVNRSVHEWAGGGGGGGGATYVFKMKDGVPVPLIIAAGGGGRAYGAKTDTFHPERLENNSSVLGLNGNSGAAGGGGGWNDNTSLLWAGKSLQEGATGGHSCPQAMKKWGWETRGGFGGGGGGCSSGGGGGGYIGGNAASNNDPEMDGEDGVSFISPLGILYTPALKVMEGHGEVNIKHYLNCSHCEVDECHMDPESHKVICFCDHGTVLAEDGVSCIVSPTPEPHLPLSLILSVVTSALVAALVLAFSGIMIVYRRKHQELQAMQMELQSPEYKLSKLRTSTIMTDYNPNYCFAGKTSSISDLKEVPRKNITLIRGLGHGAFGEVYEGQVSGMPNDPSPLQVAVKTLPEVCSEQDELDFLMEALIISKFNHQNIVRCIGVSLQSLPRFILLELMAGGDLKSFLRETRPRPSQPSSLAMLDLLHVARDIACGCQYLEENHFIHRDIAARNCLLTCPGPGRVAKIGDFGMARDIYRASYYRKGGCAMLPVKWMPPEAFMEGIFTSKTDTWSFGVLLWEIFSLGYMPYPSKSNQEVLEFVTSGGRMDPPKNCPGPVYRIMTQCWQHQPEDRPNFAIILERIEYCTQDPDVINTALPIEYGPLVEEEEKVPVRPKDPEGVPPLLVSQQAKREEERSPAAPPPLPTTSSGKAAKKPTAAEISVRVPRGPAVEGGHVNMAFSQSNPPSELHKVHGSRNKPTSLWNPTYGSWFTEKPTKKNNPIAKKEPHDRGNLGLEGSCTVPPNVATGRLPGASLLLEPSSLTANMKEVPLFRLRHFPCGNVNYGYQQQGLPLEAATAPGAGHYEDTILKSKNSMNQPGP
Sequence of Serine/threonine-protein kinase PAK 6 (Homo sapiens) (Q9NQU5 whole entry, looked up): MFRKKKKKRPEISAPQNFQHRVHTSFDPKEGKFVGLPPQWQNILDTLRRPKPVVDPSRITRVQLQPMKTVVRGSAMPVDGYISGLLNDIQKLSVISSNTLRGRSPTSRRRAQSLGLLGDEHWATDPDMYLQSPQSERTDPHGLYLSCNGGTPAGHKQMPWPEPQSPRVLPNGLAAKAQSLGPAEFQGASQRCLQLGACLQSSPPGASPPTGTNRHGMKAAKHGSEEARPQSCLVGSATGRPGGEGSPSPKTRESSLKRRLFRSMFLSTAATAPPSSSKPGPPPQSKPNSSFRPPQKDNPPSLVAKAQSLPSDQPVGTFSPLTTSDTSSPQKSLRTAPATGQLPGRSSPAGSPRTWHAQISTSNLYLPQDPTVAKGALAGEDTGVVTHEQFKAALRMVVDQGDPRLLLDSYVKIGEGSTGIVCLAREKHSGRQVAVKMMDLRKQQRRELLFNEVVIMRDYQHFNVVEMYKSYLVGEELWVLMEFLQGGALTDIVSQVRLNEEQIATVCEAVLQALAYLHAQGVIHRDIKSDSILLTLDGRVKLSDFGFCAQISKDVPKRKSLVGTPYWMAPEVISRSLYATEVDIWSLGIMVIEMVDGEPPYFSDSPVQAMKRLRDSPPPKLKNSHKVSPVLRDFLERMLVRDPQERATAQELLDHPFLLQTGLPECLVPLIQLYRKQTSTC

Structure (SMILES)	inhibition [1]	inhibition [2]	inhibition [3]	inhibition [4]	inhibition [5]	inhibition [6]	inhibition [7]	inhibition [8]	inhibition [9]	inhibition [10]	inhibition [11]	inhibition [12]	inhibition [13]	inhibition [14]	inhibition [15]	inhibition [16]	inhibition [17]	inhibition [18]	inhibition [19]	inhibition [20]
CCn1c(-c2nonc2N)nc2cnc(Oc3cccc(NC(=O)c4ccc(N(C)C)cc4)c3)cc21	-2.65%	0.6%	9.02%	0.27%	1.9%	-1.02%	4.81%	2.14%	1.78%	1.38%	1.03%	2.77%	6.27%	1.77%	3.99%	0.57%	1.96%	2.48%	2.42%	-3.9%
Nc1nc(-c2ccc(F)cc2)c(-c2ccc3ncccc3n2)s1	-1.32%	6.26%	16.1%	6.76%	24.2%	2.61%	20.2%	6.38%	25.9%	5.1%	6.49%	9.13%	26.9%	9.42%	27.8%	3.27%	5.68%	6.71%	20.1%	-5.15%
CCNC(=O)O[C@H]1CN[C@H](C#Cc2cc3ncnc(Nc4ccc(OCc5cccc(F)c5)c(Cl)c4)c3s2)C1	4.55%	4.1%	2.82%	3.17%	2.6%	2.39%	0.66%	2.61%	2.16%	1.66%	1.84%	3.4%	1.32%	3.63%	4.84%	1.85%	4.55%	3.5%	5.21%	-3.44%
CCn1c(-c2nonc2N)nc2c(C#CC(C)(C)O)nc(OC[C@H](N)c3ccccc3)cc21	77.3%	-1.28%	-0.66%	1.67%	2.25%	0.72%	1.98%	1.23%	1.98%	0.64%	7.77%	0.1%	2.5%	2.86%	2.9%	5.79%	9.07%	2.63%	3.84%	-1.29%
Nc1nc(-c2cccc(Cl)c2)c(-c2ccc3ncccc3n2)s1	-0.98%	3.98%	11.2%	7.52%	19.9%	3.37%	20.2%	6.97%	16.9%	3.18%	7.84%	5.66%	15.3%	3.63%	15.7%	5.48%	7.43%	3.3%	7.05%	-6.08%
N#Cc1c(NC(=O)CN2CCOCC2)sc2c1CCCC2	-4.27%	3.47%	4.25%	2.48%	5.61%	1.25%	4.91%	1.82%	4.61%	2.58%	5.24%	5.91%	7.6%	6.98%	7.71%	3.56%	8.62%	5.84%	5.84%	-5.02%
CS(=O)(=O)CCNCc1coc(-c2ccc3ncnc(Nc4ccc(OCc5ccccc5)cc4)c3c2)c1	-4.66%	1.64%	0.28%	4.11%	4.46%	1.21%	1.86%	2.14%	4.18%	1.94%	4.02%	3.03%	2.89%	4.85%	7.39%	2.87%	9.68%	3.06%	4.08%	-2.71%
NS(=O)(=O)c1ccc(Nc2ncc(-c3ccccc3)o2)cc1	8.68%	4.6%	17.8%	8.3%	39.3%	3.46%	40.1%	4.58%	28.1%	3.72%	17.9%	5.61%	26.6%	5.37%	37.9%	1.53%	6.29%	4.93%	42%	-5.59%
CC(C)(CO)CNC(=O)c1ccc2c(c1)/C(=N/Nc1ccc(S(N)(=O)=O)cc1)C(=O)N2	1.5%	-0.35%	9%	-2.04%	9.98%	-0.43%	9.9%	-0.04%	9.08%	-2%	8.62%	-0.6%	12.8%	-2.29%	10.7%	-0.91%	-1.23%	-1.16%	3.31%	1.56%
COc1cccc(-n2ncc3c(N/N=C/c4ccc(F)cc4)ncnc32)c1	5.5%	44.1%	79.3%	51.2%	84.5%	51.7%	85.4%	63.6%	88.8%	12.8%	38.8%	58.5%	86.1%	21.1%	75.8%	2.82%	3.76%	9.51%	57.9%	-4.72%
Cc1ccc(O)cc1Nc1ccnc2cc(-c3ccccn3)ccc12	4.08%	93.5%	96.2%	94.7%	97.2%	93.6%	97.9%	94%	98%	10.1%	50.7%	95.5%	98.2%	84.3%	89.4%	5.32%	34.1%	74.3%	95.7%	-5.44%
CCn1c(-c2nonc2N)nc2ccccc21	-4.14%	3.43%	2.16%	3.5%	0.21%	2.29%	-3.04%	4.29%	0.56%	2.3%	1.53%	3.97%	4.13%	4.4%	6.01%	1.5%	8.1%	4.04%	3%	-0.67%
O=C(Nc1n[nH]c2cc(-c3ccc(F)cc3)ccc12)C1CC1	-5.36%	9.03%	23.3%	11.3%	46.6%	11.5%	55.2%	7.91%	33.9%	19.5%	69.4%	10.8%	40.1%	5.81%	40.4%	1.12%	2.06%	3.46%	12.3%	-5.44%
COc1ccc(-c2nn3ncccc3c2-c2ccnc(Nc3ccc4c(c3)OCCO4)n2)cc1	-1.85%	-0.56%	13.9%	3.27%	34.6%	20.9%	63.3%	11.9%	55%	2.65%	32.3%	2.95%	33.3%	2.5%	25.8%	8.08%	35.2%	5.47%	33.2%	1.61%
Cc1ccc2c(-c3ccnc(Nc4ccccc4)n3)c(-c3ccc(F)cc3)nn2n1	5.13%	3.13%	15.7%	7.21%	36%	15.1%	56.4%	12%	49.9%	4.75%	20.2%	11.5%	42.2%	5.24%	35.5%	2.29%	5.55%	4.61%	34.1%	-5.33%
CCN1CCC(CC(=O)Nc2n[nH]c3nnc(-c4cccc(F)c4F)cc23)CC1	0.04%	1.76%	1.65%	2.63%	4.15%	-0.03%	3.11%	2.12%	3.13%	2.02%	3.8%	3.03%	2.59%	4%	4.16%	2.51%	0.86%	3.37%	3.96%	0.47%
Nc1ncc(-c2cccc(S(N)(=O)=O)c2)c2scc(-c3ccc(F)c(Cl)c3)c12	-1.87%	35.4%	84.7%	69.4%	93.5%	64.2%	93.9%	55.3%	91.4%	5.83%	35%	62.6%	92.4%	60.5%	87.6%	4.32%	13.8%	35.4%	78.4%	-4.87%
CCc1nn2ncccc2c1-c1ccnc(NC2CC2)n1	-4.39%	0.71%	4.01%	3.05%	6.43%	1.9%	4.54%	2.92%	7.3%	0.33%	1.06%	1.02%	4.43%	5.52%	6.81%	1.99%	5.07%	2.35%	5.86%	-2.55%
COc1cc(Nc2nccc(Nc3ccc4c(C)n[nH]c4c3)n2)cc(OC)c1OC	-1.27%	18.5%	67.2%	30.1%	78.3%	28.9%	75.6%	24.5%	72.7%	1.65%	14.3%	37.6%	83.6%	20.3%	69.7%	5.55%	39.3%	18.4%	69.9%	0.91%
CCn1c(-c2nonc2N)nc2c(C#CC(C)(C)O)ncc(OC3CCNCC3)c21	76%	-0.7%	-0.01%	2.05%	2.1%	-0.57%	0.51%	0.98%	0.41%	2.72%	1.99%	-0.54%	0.66%	4.72%	3.17%	1.83%	4.92%	2.02%	3.67%	-1.51%
Clc1ccc(-c2nn3ncccc3c2-c2ccnc(Nc3ccccc3)n2)cc1	1.5%	2.58%	8.98%	4.63%	20.5%	10.4%	45.8%	5.9%	36.2%	6.6%	30.7%	7.15%	24.5%	3.9%	27.6%	2.8%	2.67%	3.8%	18.2%	-0.26%
COc1cc2c(cc1Nc1nc(Nc3ccsc3C(N)=O)c3cc[nH]c3n1)N(C(=O)CN(C)C)CCC2(C)C	3.1%	0.79%	4.14%	4.5%	2.9%	2.15%	1.57%	4.15%	2.78%	3.19%	3.95%	3.45%	4.27%	2.57%	6.2%	95.7%	78.5%	2.86%	4.17%	47.4%
[O-][S+]1CCN(Cc2ccc(-c3ccc4ncnc(Nc5ccc(OCc6cccc(F)c6)c(Cl)c5)c4c3)o2)CC1	-3.68%	3.89%	6.86%	5.46%	5.91%	1.58%	7.69%	5.02%	6.64%	2.49%	3.02%	4.31%	4.49%	2.52%	5.75%	3.34%	7.82%	1.01%	7.14%	-4.66%
Fc1ccc(-c2nn3ncccc3c2-c2ccnc(Nc3ccc4c(c3)OCCO4)n2)cc1	-1.03%	10.2%	40.9%	25.5%	69.9%	38.6%	81%	31%	75.2%	14.1%	53.4%	29.3%	72.2%	11.8%	62.6%	4.64%	7.86%	10.4%	56.1%	-9.81%
c1ccc(COc2ccc(Nc3ncnc4ccc(-c5ccco5)cc34)cc2)cc1	1.25%	-0.69%	0.29%	0.16%	0.64%	0.39%	2.41%	0.54%	0.07%	1.64%	1.49%	0.09%	0.37%	2.97%	1%	1.38%	2.45%	2.41%	4.34%	0.76%
FC(F)(F)c1cccc(-c2nn3ncccc3c2-c2ccnc(Nc3ccc4c(c3)OCCO4)n2)c1	-1.75%	3.04%	9.11%	6.97%	36.6%	10.1%	50%	9.57%	45.2%	10.1%	32.5%	5.94%	30.6%	3.95%	30.4%	2.44%	3.89%	4.21%	32.1%	-5.2%
